These results are taken from PubChem BioAssay (NCI).

Experiment [1] is described as follows: NCI Yeast Anticancer Drug Screen. Data for the rad50 strain (AID 155).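 Note: 0% = growth of vehicle-only cultures of the same strain.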 Particulars: S. cerevisiae rad50 strain growth inhibition; at 50.0 µM; hits give high values. The method, boiled down: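 Vehicle-treated cultures provide the reference for the growth inhibition reported for compound-exposed, repair-deficient yeast.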
A short description of experiment [2]: NCI Yeast Anticancer Drug Screen. Data for the mec2-1 strain (AID 157). Particulars: S. cerevisiae mec2-1 strain, at 50.0 µM, hits give high values. The method, boiled down: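 Mutant yeast (mec2-1) grown with compound; growth inhibition relative to vehicle control reported.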
Experiment [3] in a line: NCI Yeast Anticancer Drug Screen. Data for the sgs1 mgt1 strain (AID 161).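 Note: 0% = growth of cultures given vehicle only.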 Particulars: S. cerevisiae sgs1 mgt1 strain, at 50.0 µM, hits give high values. In short, it runs like this: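 Yeast cells carrying a defined DNA-repair defect were exposed to test compounds. Growth inhibition was measured relative to vehicle-treated controls.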
The nature of experiment [4]: NCI Yeast Anticancer Drug Screen. Data for the cln2 rad14 strain (AID 165).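 Note: 0% = growth equal to vehicle treated cultures.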 Particulars: S. cerevisiae cln2 rad14 strain, at 50.0 µM, hits give high values. In short, it runs like this: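 Readout is yeast growth inhibition versus vehicle-treated controls, using a strain with cln2 and rad14 alterations exposed to compound.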
Experiment [5] in a line: NCI Yeast Anticancer Drug Screen. Data for the bub3 strain (AID 167). Particulars: S. cerevisiae bub3 mutant strain, at 50.0 µM, hits give high values. In short, it runs like this:
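Mutant yeast screening strain plus compound; vehicle-treated cultures serve as the 0% inhibition reference.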

Experiment [6] in a line: NCI Yeast Anticancer Drug Screen. Data for the mlh1 rad18 strain (AID 175). Particulars: S. cerevisiae mlh1 rad18 strain growth inhibition; at 50.0 µM; hits give high values. In short, it runs like this: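 Genetically defined yeast (DNA repair-deficient) exposed to compounds; growth inhibition determined relative to vehicle.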

The panel holds about 79,000 compounds, 15% with a hit somewhere; the sample as a whole holds those more often. Values without a mark were called inactive. Active and inactive are the calls of the source. Cut-off read from the data, not from the text of the source: active = growth inhibition above about 70%; inactive = the rest.

Regarding `NC(Cc1ccc(S(=O)(=O)O)cc1)C(=O)NC(CCCCNC(=O)NCCCCC(NC(=O)C(N)Cc1ccc(S(=O)(=O)O)cc1)C(=O)NC(Cc1ccc(S(=O)(=O)O)cc1)C(=O)O)C(=O)NC(Cc1ccc(S(=O)(=O)O)cc1)C(=O)O` (configuration not stated), the growth inhibition in experiment [1] is -11.7%; in experiment [2], -3.8%; in experiment [3] it was 8.45%; in experiment [4], -8.65%; in experiment [5], 22.6%; in experiment [6], 14.2%.
As to `CS/N=C(\c1ccccc1)N1CCOCC1`, the growth inhibition is -38.2% in experiment [1]; -5.7% in experiment [2]; -4.95% in experiment [3]; -21.1% in experiment [4]; 4.25% in experiment [5]; 5.2% in experiment [6].
As to `COc1ccc(C(=O)Nc2c(N)ncnc2N)cc1`, the growth inhibition is 16.8% in experiment [1]; 73.7% (active) in experiment [2]; 35.1% in experiment [3]; -3.6% in experiment [4]; 16.5% in experiment [5]; 15.1% in experiment [6].
As for `OCC(O)C(O)C(OC1OC(CO)C(O)C(O)C1O)C(O)CO` (configuration not stated), the growth inhibition in experiment [1] was -1.05%; in experiment [2] it was 37.8%; in experiment [3], 26.9%; in experiment [4], -2.2%; in experiment [5], 13.8%; in experiment [6], -3.2%.
Consider `CONC(CC(=O)c1ccccc1)c1ccccc1` (configuration not stated), for which the growth inhibition was 23.4% in experiment [1]; 6.95% in experiment [2]; 5.75% in experiment [3]; 2.7% in experiment [4]; 14.2% in experiment [5]; 5.65% in experiment [6].
Consider `COc1ccccc1/C=N/NS(=O)(=O)c1ccc(NC(C)=O)cc1`, for which the growth inhibition in experiment [1] was 0.85%; in experiment [2], -7.05%; in experiment [3], 14.1%; in experiment [4] it was -14.7%; in experiment [5], -41.3%; in experiment [6], -4.2%.
On to `O=C(c1ccco1)N(C(=S)N1CCN(c2ccccc2)CC1)C1CCCCC1`, for which the growth inhibition is 16.4% in experiment [1]; 25.4% in experiment [2]; 26.4% in experiment [3]; 36% in experiment [4]; 24.4% in experiment [5]; 19.1% in experiment [6].
As to `Cc1ccc(C2=Nc3ccccc3SC(c3cccc([N+](=O)[O-])c3)C2)cc1` (configuration not stated), the growth inhibition in experiment [1] was 11.2%; in experiment [2], -12.6%; in experiment [3], 11.8%; in experiment [4] it was -9.25%; in experiment [5] it was -6.2%; in experiment [6], -1.8%.
Regarding `CCOC(CN=Cc1cccc2ccccc12)OCC`, the growth inhibition was -26.4% in experiment [1]; -1.4% in experiment [2]; -11.8% in experiment [3]; 46.7% in experiment [4]; -3.55% in experiment [5]; 18.6% in experiment [6].
In the case of `COC(=O)CC(NC(=O)C(Cc1ccccc1)NC(=O)OCc1ccccc1)C(=O)O` (configuration not stated), the growth inhibition in experiment [1] is 31.5%; in experiment [2] it was 9.15%; in experiment [3] it was 18.2%; in experiment [4], 11.7%; in experiment [5] it was 2.1%; in experiment [6] it was 23.1%.
For `CCCC(=O)NC(Nc1cc(C)ccn1)(C(=O)OCC)C(F)(F)F` (configuration not stated), the growth inhibition is -4.85% in experiment [1]; 8.5% in experiment [2]; 9.1% in experiment [3]; 7.4% in experiment [4]; 15.8% in experiment [5]; -31.9% in experiment [6].
In the case of `CN(C)C1=CC(=S)NC2CCCCC12` (configuration not stated), the growth inhibition in experiment [1] was 4.1%; in experiment [2], -4.7%; in experiment [3] it was 10.6%; in experiment [4] it was 2.05%; in experiment [5], -10.1%; in experiment [6], 22.1%.
Take `COc1cc(/C=C2\C=Nc3ccccc32)ccc1O`: the growth inhibition in experiment [1] is 27.8%; in experiment [2] it was 23.9%; in experiment [3], 38%; in experiment [4], 20.3%; in experiment [5], 40.3%; in experiment [6], 35.7%.
For the compound `O=C(C[n+]1cccc2ccccc21)c1ccc(F)cc1`, the growth inhibition in experiment [1] is -0.05%; in experiment [2] it was -10.3%; in experiment [3] it was 18.1%; in experiment [4], 17%; in experiment [5], 10.2%; in experiment [6] it was -3%.
For `Cc1ccc(NC(=O)C(C)C)cc1`, the growth inhibition is -14% in experiment [1]; -16.6% in experiment [2]; -13.4% in experiment [3]; -24.2% in experiment [4]; -19.1% in experiment [5]; -21.2% in experiment [6].
For the compound `CCCCCCCCCCCCCCCC(=O)N=C(C(N)=O)C(N)=O`, the growth inhibition in experiment [1] was 4.25%; in experiment [2] it was -35%; in experiment [3] it was -14.7%; in experiment [4] it was -54%; in experiment [5], -22.6%; in experiment [6], -19.9%.
Regarding `C/C=C/C1N(C)CCCN1C`, the growth inhibition in experiment [1] was -2%; in experiment [2], -7.55%; in experiment [3], -7.25%; in experiment [4], 18%; in experiment [5], -25.9%; in experiment [6], 8.55%.
Consider `O=C1c2ccccc2CCC12OC2c1ccncc1` (configuration not stated), for which the growth inhibition is 12.1% in experiment [1]; 27.1% in experiment [2]; 25% in experiment [3]; 6.75% in experiment [4]; 39.4% in experiment [5]; 29.6% in experiment [6].
As to `CC1CCC(C(C)C)/C(=N\O)C1` (configuration not stated), the growth inhibition in experiment [1] is 4.8%; in experiment [2], -19.4%; in experiment [3], -11.9%; in experiment [4], -7.7%; in experiment [5], -6.4%; in experiment [6], 2.05%.
Regarding `CCOc1c(N=Nc2ccccc2C)c(C)nn1C(N)=S`, the growth inhibition is 18.1% in experiment [1]; 0.7% in experiment [2]; 18.3% in experiment [3]; -24.6% in experiment [4]; 21.1% in experiment [5]; 23.1% in experiment [6].
Take `N#C/C(=C\NC(N)=S)c1nc2ccccc2s1`: the growth inhibition is -18.1% in experiment [1]; 7.15% in experiment [2]; -15.8% in experiment [3]; 24.8% in experiment [4]; -4.25% in experiment [5]; -11.7% in experiment [6].
For `CCOC(=O)c1c2ccc(/C=C/c3ccccc3)ccc-2c(C(=O)OCC)c1N`, the growth inhibition in experiment [1] was -16.6%; in experiment [2] it was -7.25%; in experiment [3], -23.9%; in experiment [4] it was 10.6%; in experiment [5], -32%; in experiment [6], -22.6%.
For `CN(/N=C/c1ccnc2ccccc12)c1ccc([N+](=O)[O-])cc1[N+](=O)[O-]`, the growth inhibition in experiment [1] is -31.3%; in experiment [2], -10.9%; in experiment [3], -19.5%; in experiment [4] it was 8.1%; in experiment [5] it was -6.95%; in experiment [6], -12.6%.
Consider `Nc1ncnc2c1ccn2C1OC2COP(=O)(O)OC2C1O` (configuration not stated), for which the growth inhibition in experiment [1] is -12.6%; in experiment [2], -31.4%; in experiment [3], -7.1%; in experiment [4], 8.45%; in experiment [5] it was -18.3%; in experiment [6] it was -15.1%.
`C(=C\c1cc(-c2ccc3ccccc3n2)nc2ccc3ccccc3c12)/c1ccc2ccccc2n1`: the growth inhibition in experiment [1] is 9.7%; in experiment [2], -1.4%; in experiment [3] it was 26.9%; in experiment [4] it was 28.9%; in experiment [5], 25.5%; in experiment [6], -11.2%.
For `O=C1c2ccccc2C(=O)N1CNc1ccccc1S`, the growth inhibition was 13.2% in experiment [1]; 5.1% in experiment [2]; 19.6% in experiment [3]; 28.4% in experiment [4]; 22.1% in experiment [5]; -8% in experiment [6].
In the case of `O=C(NC(CO)CO)c1ccc2cc(C(=O)N3CC(CCl)c4ccc([N+](=O)[O-])cc43)[nH]c2c1` (configuration not stated), the growth inhibition is 42.6% in experiment [1]; -35.8% in experiment [2]; -22.4% in experiment [3]; -7.95% in experiment [4]; -36.1% in experiment [5]; -72.8% in experiment [6].
Turning to `Clc1ccc(N=Cc2ccc(C=Nc3ccc(Cl)c(Cl)c3)cc2)cc1Cl`, the growth inhibition was -7.7% in experiment [1]; -21.8% in experiment [2]; 15.7% in experiment [3]; 11% in experiment [4]; 16.9% in experiment [5]; 11.6% in experiment [6].
As to `COc1ccc(Cl)cc1NC(=O)CC(C)=O`, the growth inhibition in experiment [1] is -9.9%; in experiment [2], -12.2%; in experiment [3], 3.45%; in experiment [4], 6.45%; in experiment [5] it was -3.2%; in experiment [6], -5.95%.
For `O=Cc1c[nH]c2ccccc12`, the growth inhibition is -7.7% in experiment [1]; 9.95% in experiment [2]; 22.8% in experiment [3]; -15.6% in experiment [4]; 1.85% in experiment [5]; 6.25% in experiment [6].
In the case of `N#Cc1cccc(-c2ccc(-c3ccccc3)o2)c1`, the growth inhibition in experiment [1] is 31.6%; in experiment [2], 27.4%; in experiment [3] it was 27.1%; in experiment [4] it was -7.25%; in experiment [5], 60.9%; in experiment [6], 20.4%.
Regarding `CCCCC(CC)C1OCCS1` (configuration not stated), the growth inhibition in experiment [1] was 5.95%; in experiment [2] it was -24.4%; in experiment [3], -4.3%; in experiment [4] it was 1.9%; in experiment [5], -17%; in experiment [6] it was -10%.
Consider `CC1=CC(=O)c2c(C=O)c(O)c(O)c(C(C)C)c2C1=O`, for which the growth inhibition is 91% (active) in experiment [1]; 93.4% (active) in experiment [2]; 91.8% (active) in experiment [3]; 91.1% (active) in experiment [4]; 91.2% (active) in experiment [5]; 90.8% (active) in experiment [6].
For `CN(C)c1ccc(C2(c3ccc(N(C)C)cc3)OC(=O)c3cc(N(C)C)ccc32)cc1`, the growth inhibition in experiment [1] was 4.55%; in experiment [2], -6.2%; in experiment [3], -0.75%; in experiment [4], -31.7%; in experiment [5] it was 16.4%; in experiment [6] it was 33.7%.
Consider `CC(C)NC(=O)c1ccccc1-[s+]1c2ccccc2c(=O)n1C(C)C` (configuration not stated), for which the growth inhibition in experiment [1] was 22%; in experiment [2], 1.15%; in experiment [3] it was -11.7%; in experiment [4], 3.9%; in experiment [5], -2.95%; in experiment [6], 9.3%.
Regarding `C/C(CC(=O)Nc1ccc(NC(=O)/C(C)=N/NS(=O)(=O)c2ccc(C)cc2)cc1)=N\NS(=O)(=O)c1ccc(C)cc1`, the growth inhibition was 16.2% in experiment [1]; 2.95% in experiment [2]; -12.8% in experiment [3]; -6.35% in experiment [4]; -0.9% in experiment [5]; 27.1% in experiment [6].
On to `CC(=O)N(C(C)=O)N1C(=O)C2C3C=CC(C4CC34)C2C1=O` (configuration not stated), for which the growth inhibition in experiment [1] is 30.2%; in experiment [2], 17%; in experiment [3], 15.8%; in experiment [4], 19.6%; in experiment [5] it was 2.95%; in experiment [6], 23.4%.
